# Data as given in the supplement of paper PMC6555819.
# Experiments:
# Experiment in all cases: PBM binding z-score (relative to random genomic background probes); higher = stronger binding; sequences stand for … in GC…GCGATTGACAGCGTAGAATGAAGG
# [1] = system: FXR:RXRa (NR concentration 270 nM, RXRa partner concentration 90 nM)
# Outline: (§1)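 Ligand-free nuclear receptor dimers were applied to custom Agilent 4×180K protein-binding microarrays whose double-stranded probes carried direct-repeat seeds, single-nucleotide variants, half-site ablations and random human genomic background sequences in 34-nt variable regions. Incubation lasted 1 h. Binding z-scores were computed against the random background probes from regression-normalized fluorescence.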
# [2] = system: LXRa:RXRa (NR concentration 270 nM, RXRa partner concentration 90 nM)
# Outline: as §1
# [3] = system: LXRa homodimer (NR concentration 270 nM)
# Outline: as §1
# [4] = system: LXRb:RXRa (NR concentration 270 nM, RXRa partner concentration 90 nM)
# Outline: as §1
# [5] = system: LXRb homodimer (NR concentration 270 nM)
# Outline: as §1
# [6] = system: PPARa:RXRa (NR concentration 270 nM, RXRa partner concentration 90 nM)
# Outline: as §1
# [7] = system: PPARg:RXRa (NR concentration 180 nM, RXRa partner concentration 90 nM)
# Outline: as §1
# [8] = system: PPARg:RXRa 270nM:90nM, anti-RXR (NR concentration 270 nM, RXRa partner concentration 90 nM)
# Outline: as §1
# [9] = system: PPARg:RXRa 30nM:10nM, anti-RXR (NR concentration 30 nM, RXRa partner concentration 10 nM)
# Outline: as §1
# [10] = system: PPARg:RXRa 90nM:30nM, anti-RXR (NR concentration 90 nM, RXRa partner concentration 30 nM)
# Outline: as §1
Sequence,PBM binding z-score [1],PBM binding z-score [2],PBM binding z-score [3],PBM binding z-score [4],PBM binding z-score [5],PBM binding z-score [6],PBM binding z-score [7],PBM binding z-score [8],PBM binding z-score [9],PBM binding z-score [10]
ATCCCTAGGTAAAAGTTCAGTGAATCCCGAGGAT,0.811,1.11,0.954,0.838,0.347,2.71,3.92,4.85,3.04,4.55
TCTTGTAAATCAACAGGAGGTTAAGAAAGATCGA,0.826,1.32,0.389,1.1,0.0438,1.36,0.285,2.05,3.57,2.79
TAGCCTAGGTCATTAAGGGGCCAGTATAGAAAGC,3.58,3.35,0.285,2.67,0.552,3.21,1.75,2.07,0.301,1.11
TCTTATAGGTAAACAGGTGAAAGTCCGTAAGTTA,1.1,1.01,0.0286,0.875,0.307,2.34,2.7,3.52,4.06,3.86
TGAATGAGGTTATAAGATCAGGAAACGTTGCAAA,1.24,1.53,-0.511,1.5,-0.0615,2.98,1.29,2.14,0.703,1.62
ATCTCTCGGTAAGACTCAGTTCAGTGAAGAACGC,0.549,0.674,0.845,0.602,1.47,0.3,-0.175,0.19,0.114,0.251
TCTGCTAGGTCACCGATGGTCAGCTAATCTGCTA,3.75,3.3,-0.47,2.07,-0.343,3.82,3.64,4.04,2.09,3.11
TATAGTTGGTCACGGAGGTCACACACGACGGGTA,3.47,3.92,3.29,3.47,1.25,4.09,4.49,3.8,1.92,3.19
CCTGACGGGTCAAGGTTATAGCACGGGTGGTACG,4.36,2.88,0.0717,2.21,-0.369,4,2.54,2.92,0.472,1.61
ATCTCTATGTAAGACTCAGTTCAGTGAAGAACGC,-0.0618,0.138,0.304,-0.0643,0.391,-0.231,0.076,-0.0831,-0.162,-0.281
AGATGTAGGTTATCGGGTCATTCAGTTTGCGCAT,3.31,3.21,1.64,3.01,0.639,4.89,6.25,5.84,3.56,5.27
AGACCGAGGGCACGCTGAGTTGATAGCAGAGTAG,0.748,0.67,-0.437,0.0788,-0.999,1.56,0.962,0.775,-0.337,0.0427
GCTAGTTGGTCAGTAAAAGGTCACACAACGGTCG,3.52,4.37,4.08,4.15,0.685,4.73,3.31,4.38,2.61,4.66
CGTCAAAGTTCACGGTAACGTAACAGAAAGCAGC,7.1,6.15,2.53,4.09,0.842,5.42,6.18,6.59,3.33,5.36
CCTCCAAGGTCAAGGTCAGTGAAAGAGACTCGAA,7.8,5.56,1.22,4.56,0.877,5.99,6.15,6.06,2.76,4.75
ACTATTACTTGAGACGAGGGCAACCGATAGGTTG,0.529,0.528,0.422,0.481,1.02,0.44,0.912,0.46,0.448,0.266
ATCTCTAGGTAGAGATAGTTCAGTGAATGCAAAT,-0.234,-0.0128,0.0165,-0.111,0.0975,0.178,0.258,0.0156,0.0243,0.104
AGAACGAGGGCAATGAGTTGATAGCGCGGGTGGC,0.136,0.127,-0.734,-0.343,-0.754,1.25,0.897,0.618,-0.31,0.0829
ACTATTAGTTGAGACGAGGGCAACCCATAGGTTG,0.567,-0.017,-0.102,0.0689,0.34,0.296,0.846,0.162,0.398,0.326
GCATATAGGTTATACAAGGTGAAAGTCCGATTGT,2.85,6.15,1.21,3.08,0.203,2.94,2.19,2.63,0.843,1.98
TCTAGTTGGTCACGTAGGTCACACACGACGGGTA,2.06,1.85,1.01,2,0.514,2.78,2.17,3.05,3.43,3.35
GCTGCTACGTCAGGTTGGTCAGCTAACGGGTACG,-0.416,-0.646,-0.592,-0.968,-0.619,-0.713,-0.0701,-0.954,-0.756,-0.888
AGAATGAGGTTATACGTAGATCAGGGACGAAAGT,2.37,1.79,0.0917,1.55,-0.0358,3.23,1.83,2,0.651,1.6
